NPR1 antag: Natriuretic polypeptide receptor (hNpr1) antagonism - Primary qHTS; Atrial natriuretic peptide receptor 1 (Homo sapiens), P16066; HEK293 hNpr1 GloSensor cGMP, ANP-stimulated luminescence; Potency, µM (highest dose often 46.3 µM), for inactives: at the top dose activity change, negative = inhibition, actives largely listed as inhibitors; hit rate 1.6% among 76,000; AID 1347048, 2019; calls by dose curve; note: nearly all actives have a fitted effect of over 60% in size
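Compound pre-incubated 30 min at room temperature on GloSensor-loaded HEK293 cells stably carrying hNpr1 and the pGS-40F cGMP biosensor. Stimulation uses hNppA at 0.1 nM final; luminescence is taken at baseline and 20 min post-agonist.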
GPT2 inh: Primary qHTS assay for inhibitors of Glutamate pyruvate transaminase 2 (GPT2); Alanine aminotransferase 2 (Homo sapiens), Q8TD30; Recombinant GPT2, coupled pyruvate oxidase/HRP Amplex Red fluorescence; Potency, µM (series often up to 57.7 µM), for inactives: at the top dose activity change, negative = inhibition, usual class: inhibitors; hit rate 0.25% among 100,000; AID 1671188, 2021; note: nearly all actives have a fitted effect of over 60% in size
Target sequence (Q8TD30 whole entry, looked up): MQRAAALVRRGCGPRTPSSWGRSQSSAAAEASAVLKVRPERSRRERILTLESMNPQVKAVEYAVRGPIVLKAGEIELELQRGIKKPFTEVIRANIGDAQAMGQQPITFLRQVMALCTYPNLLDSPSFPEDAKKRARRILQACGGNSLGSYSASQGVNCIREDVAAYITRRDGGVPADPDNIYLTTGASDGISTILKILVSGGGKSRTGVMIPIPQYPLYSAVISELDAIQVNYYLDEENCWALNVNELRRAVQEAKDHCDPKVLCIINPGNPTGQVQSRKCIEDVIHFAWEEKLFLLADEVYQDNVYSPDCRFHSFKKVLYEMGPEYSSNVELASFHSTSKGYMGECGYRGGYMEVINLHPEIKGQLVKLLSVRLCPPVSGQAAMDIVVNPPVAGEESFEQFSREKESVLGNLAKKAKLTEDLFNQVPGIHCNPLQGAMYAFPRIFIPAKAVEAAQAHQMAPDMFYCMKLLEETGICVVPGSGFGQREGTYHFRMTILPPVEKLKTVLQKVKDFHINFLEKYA
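GPT2 10ng/uL, a-KG 250uM, L-Ala 2mM, HEPES pH7.5 + 0.0001% Tween; 30 min RT. Then Amplex mix (PO/HRP/ThPP), 30 min RT dark, fluorescence. AOA 50uM used as positive control.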
HEK cytotox: Cytotoxic Profiling in HEK 293 Cell Line of Diverse Libraries Using Quantitative High-Throughput Screening | HEK 293 viability, ATP luminescence (CellTiter-Glo), 48-72 h | Potency, µM (series often up to 115 µM), for the others: at the highest dose activity change, negative = cytotoxicity, usual class: inhibitors | hit rate 6.6% among 94,000; note: nearly all actives have a fitted effect of over 60% in size
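HEK 293 cells at 250 cells/well were exposed to compounds by pintool transfer for 48 or 72 hr at 37 degree Celsius, 5% CO2. Viability was read as ATP-coupled luminescence with CellTiter-Glo after 10 min at room temperature.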
Luciferase inh: Firefly luciferase inhibition profiling of diverse chemical library using quantitative high-throughput screening; Luciferin 4-monooxygenase (Photinus pyralis), P08659; purified P. pyralis luciferase, luminescence, biochemical; Potency, µM (series often up to 115 µM), hits mostly inhibitors; hit rate 2.5% among 76,000; AID 1347043, 2019; note: nearly all actives have a fitted effect of over 65% in size
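Purified 10nM P. pyralis luciferase with 10uM D-luciferin and 10uM ATP in 50mM Tris acetate pH 7.5, 10mM Mg acetate, 0.01% Tween-20, 0.05% BSA. qHTS titration; luminescence read by CCD imager.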
NIH3T3 tox: Cytotoxic Profiling in NIH 3T3 Cell Line of Diverse Libraries Using Quantitative High-Throughput Screening. NIH 3T3 viability, CellTiter-Glo ATP luminescence, 48-72 h. Potency, µM (titrated, usually from 96.7 µM), inactives show at the top dose activity change, negative = cytotoxicity, actives largely listed as inhibitors. hit rate 4.3% among 94,000; note: nearly all actives have a fitted effect of over 55% in size
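Cells were seeded at 400 per well, treated with pin-transferred compound, and kept 48 or 72 hr at 37 °C before CellTiter-Glo addition and luminescence imaging of cellular ATP.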
Starred values were filed as active, the others as inactive; i = inactive; ? = inconclusive; nt = no result given; ! = repeats disagree; [ ] = another dose, or the depositor's remark. Sampled rows, rich in hits. Any-hit rate of the full collection: about 10%. Unless noted, calls come from the whole dose curve; as a rule, active = well fitted curve in the direction sought with a large enough effect; inconclusive = small, poorly fitted or top-dose-only effect, or another doubt; inactive = no such curve, though single readings can be large; an effect the other way counts as inactive or inconclusive. % is set by controls: 0 for no effect and ±100 for the full control effect; potency is the fitted concentration of half-maximal effect.

SMILES | NPR1 antag | GPT2 inh | HEK cytotox | Luciferase inh | NIH3T3 tox
CCOc1ccccc1C(=O)N1CCN(c2cc(-c3ccc(Cl)cc3)[nH]n2)CC1 | -28% | -11% | 35µM* | i | 18µM*
O=C(Nc1ccccc1)N1CCCN(c2ccc3nnc(-c4ccccc4)n3n2)CC1 | nt | nt | -17% | nt | ?
COCCN1CCCCCC(O)c2cc(C(=O)N(C)Cc3ccc(N4CCCCC4)cc3)ccc21 (stereo unspecified) | -24% | ? | ? | i | 40µM*
CNC(=O)c1cccc(-c2cnc(Nc3ccncc3)c3c2CCO3)c1 | 3%[70.6 µM] | i | ? | i | ?
O=C(NCC1CC1)c1csc(N2CCN(c3ccccc3F)CC2)n1 | -24% | -1% | 35µM* | i | 13µM*
O=C(Nc1ccc(Cl)cc1Cl)c1cc2cccnn2n1 | 2.2µM* | i | ? | 0.32µM* | ?
CN(C)CCNC(=O)c1nc2nc(-c3ccccc3)c(Nc3ccc(F)cc3)cc2n1C | 2%[70.6 µM] | i | 56µM* | i | ?
O=C(NC1CCCCCC1)C1CCc2nnc(C3CC3)n21 (stereo unspecified) | nt | i | -20% | nt | ?
C[C@H](Cn1cnc2c(N)ncnc21)OCP(=O)(O)O | nt | i | nt | nt | nt
CCCN1C(=O)CCc2cc(NC(=O)c3ccc(OC(F)(F)F)cc3)ccc21 | ? | -24% | ? | ? | 40µM*
CC(C)c1ccc(Nc2n[nH]c(C(O)C3CC3)n2)cc1 (stereo unspecified) | -17%[70.6 µM] | i | ? | 16µM* | ?
COc1ccccc1C(=O)N1CCCn2nc(C)c(-c3ccnn3C(C)C)c21 | -3%[70.6 µM] | i | -22%[172 µM] | i | ?
COc1ccc(C2(C(=O)N(C)Cc3cccc(OC(F)(F)F)c3)CCOCC2)cc1 | nt | -10% | ? | nt | ?
COc1ccc(-c2cc3c(=O)n(CCNC(=O)c4cc(OC)cc(OC)c4)ccn3n2)cc1 | -17% | i | -5% | i | -23%
CCc1noc([C@@H]2CC(F)(F)CN2C(=O)c2ccoc2C)n1 | -4% | 2% | ? | 35µM* | -9%
Clc1ccc(CNC[C@H]2Cn3c(-c4ccccc4)cnc3CO2)cc1 | ? | -9%[88.5 µM] | 100µM* | i | 89µM*
COc1ncccc1-c1cnc2[nH]cc(CC(=O)NC3CCOCC3)c2c1 | 1%[70.6 µM] | 2%[88.5 µM] | ? | i | ?
COc1cccc(C(=O)N2CC(Oc3ccccc3-c3nc(-c4ccccc4)no3)C2)c1 | -8% | -20% | 20µM* | ? | ?
CC(C)c1ccc(CC(=O)N2CCCc3ncc(C(=O)Nc4ccc5[nH]ccc5c4)cc32)cc1 | -6% | -16% | 35µM* | i | ?
CC(C)NC(=O)NC1CCN(Cc2cccc(-c3cccs3)c2)CC1 | nt | i | ? | nt | ?
CCCCc1cc(C[C@H]2CNCC[C@H]2CC(=O)N2CCC(Cc3ccccc3)CC2)no1 | 2% | 0% | ? | i | 28µM*
COc1ccc(CC(=O)Nc2cc(-c3ccncc3)nn2-c2ccccc2)cc1 | nt | -2% | ? | nt | ?
CN1C[C@@H](NC(=O)Nc2ccc(F)cc2F)C[C@H]1c1nc(-c2ccc(Cl)cc2)no1 | ? | 2%[88.5 µM] | ? | 71µM* | -18%[174 µM]

Assay outcomes (PubChem)
